ChEMBL document CHEMBL4513216, “Probing the Open Global Health Chemical Diversity Library for Multistage-Active Starting Points for Next-Generation Antimalarials” (ACS Infect Dis, 2020)
The campaign covered roughly 65,000 compounds. About 2,100 (3.2%) showed an effect of 50% or more. The median lay at about -52%. This excerpt belongs to a sample that is enriched for strong results.

What follows are compounds tested on Plasmodium falciparum (assay: Screen against P. falciparum Asexual Blood Stage (ABS), at 5uM). Conditions: tested at 5 uM.
Assay type: functional, Dd2
`Cc1ccccc1OCn1ccc(C(=O)NCCN2CCOCC2)n1` was tested, and the INHIBITION was -44.8%.
Compound `Cc1ccc(CN(CCCN(C)C)Cc2cnc(C)n2C)o1` has an INHIBITION of -17.8%.
In the case of `CN1CCCCC1c1cncc(N2CCC(O)CC2)n1` (stereo not given), the INHIBITION was -68.9%.
In the case of `COc1ccccc1CN1CCCC2(Cc3ccccc3CNC2=O)C1` (stereo not given), the INHIBITION was 54.5%.
Work on `CCCNc1ncc(-c2cc(C3CC3)nc(N)c2C#N)cn1` yielded an INHIBITION of 55.8%.
For `O=C1NC(c2ccccc2)=N[C@@]12CC[C@@H]1CN(Cc3ccncc3)C[C@@H]12`, the INHIBITION was 15.3%.
`O[C@H]1CC[C@@H](Cc2cc(-c3ccccc3)on2)O[C@@H]1CNCC1CC1` showed an INHIBITION of 39.2%.
For `CCn1ncc2c1CCCC2NCc1cccc2c1OCO2` (stereo not given), the INHIBITION was -116%.
For `Cc1nc(CN(C)CC2CCCN(CCc3ccc(Cl)cc3)C2)n(C)n1` (stereo not given), the INHIBITION was 54.3%.
Work on `CC1c2ncc(CN3CCN(C)CC3)n2CCN1Cc1ccccn1` (stereo not given) yielded an INHIBITION of -124%.
`CNS(=O)(=O)c1cccc(C(C)NCc2ccc(C)c(C)c2)c1` (stereo not given) gave an INHIBITION of 63.4%.
`CNc1nc(N2CCN(C3CCCCC3)C(CCO)C2)nc2c1CCC2` (stereo not given) gave an INHIBITION of -32.3%.
With `Cc1c(C)n(Cc2ccccn2)c2nc3c(c(N)c12)CCCCC3` the INHIBITION was 23.7%.
`CN(C(=O)Cc1ccccc1F)C1CCN(c2ccccn2)CC1` showed an INHIBITION of -73.8%.
In the case of `Cn1cc(C2CCCN2C(=O)CCCc2ccccn2)cn1` (stereo not given), the INHIBITION was -94.3%.
`Cc1n[nH]cc1CNCC1(c2cccc(F)c2)CCOCC1` showed an INHIBITION of 26.9%.
`CN(CCc1ncnn1C1Cc2ccccc2C1)C1CCS(=O)(=O)C1` (stereo not given) gave an INHIBITION of -63.2%.
Work on `Cc1ccc(C(CNCC2CC2)N2CCOCC2)s1` (stereo not given) yielded an INHIBITION of 26.8%.
For `COC(=O)c1cc(C(=O)N2CCC(C)CC2)n(-c2ccccc2)n1`, the INHIBITION was 43.3%.
`COc1ccc(Cn2c(C3CCNCC3)cc3cccnc32)cc1` showed an INHIBITION of 66.9%.
`Cc1nn(C)c(N(C)C)c1CNC1CCc2c(F)cccc21` (stereo not given) showed an INHIBITION of -24.9%.
For `O=C1CCC2(CCN(c3cccc(C(F)(F)F)n3)CC2)CN1CCO`, the INHIBITION was -33.7%.
With `Cc1noc(C)c1CN1CCC2(COCc3cnc(N(C)C)nc32)C1` (stereo not given) the INHIBITION was 26.7%.
`Cn1cc(CNC2CCC(O)CC2)c(-c2cc3ccccc3o2)n1` (stereo not given) gave an INHIBITION of -29%.
`CC(C)N(C)Cc1cnc2n1CCN(C(=O)Cc1ccccn1)C2` was tested, and the INHIBITION was -6.41%.
Compound `O=C(Nc1cnn(Cc2ccc(F)cc2Cl)c1)C1CC1` has an INHIBITION of -0.313%.
`CC(=O)Nc1cccc(OCCNC(=O)N(C)Cc2ccccc2)c1` was tested, and the INHIBITION was -47.8%.
For `CC(C)N[C@@H]1CC[C@@H]1NC(=O)c1ccccc1OC(F)(F)C(F)F`, the INHIBITION was 54.4%.
`Cc1nc(CN2CCCN(CCOc3ccc(C#N)cc3)CC2)no1` showed an INHIBITION of -71.7%.
Work on `CC(=O)c1cccc(OCCCC(=O)NCC2CCCN2C)c1` (stereo not given) yielded an INHIBITION of 3.79%.
